Measurements taken from PubChem BioAssay (NCATS).
Values joined by “and” are separate entries in the source; they are usually repeats but may differ in a detail not shown here. Equal entries are not always repeated. Records with an inconclusive call do not appear. Some structures have more than one record in an assay (separate samples or runs), and their calls can disagree. Active and inactive are the calls of the source. Unless noted, the call rests on the fitted dose curve; in most records, active means well fitted curve in the direction sought with a large enough effect; inconclusive means small, poorly fitted or top-dose-only effect, or another doubt; inactive means no such curve, though single readings can be large; an effect the other way counts as inactive or inconclusive.

What was measured:
[1] = AP1 Signaling Pathway (AID 357; active means well fitted curve in either direction with a large enough effect, not every such curve was filed as active;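 further: ME-180 reporter cells stimulated with EGF at its EC50 level; on the % scale 0 is the no-effect control and ±100 the full control effect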); details: ME-180 AP-1-bla reporter, EGF-induced, beta-lactamase ratio, 5 h; at 17.2 µM (top of the series) unless noted
In short: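 In this screen, ME-180 cells in Opti-MEM with 0.5% dialyzed FBS received EC50 EGF and compound titrations for 5 h. AP-1 reporter beta-lactamase was detected via CCF4 ratio, giving AC50 for positive and negative modulators.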

[2] = Cell Viability - BJ (AID 421; calls by dose curve;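 further: potency means the concentration at half of the fitted maximal effect; cells exposed to compound for 40 hours at 37 °C before readout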); details: BJ fibroblast viability, qHTS
In short: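 Luminescent ATP signal (CellTiter-Glo, 20 min at room temperature) served as the read-out of viable BJ cells after 40 hours of compound treatment. Responses were scaled between DMSO and 100 uM tamoxifen, and AC50 values were obtained by Hill modeling.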

[3] = Cell Viability - Hek293 (AID 427;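 active means compounds whose dose-response curve shows a full or clear partial loss of cell viability, called from curve shape rather than a numeric limit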;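 further: potency means the concentration at half of the fitted maximal effect; cells exposed to compound for 40 hours at 37 °C before reading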); details: qHTS
In short: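 Luminescent ATP read-out (CellTiter-Glo, 20 min RT) after 40 hr compound exposure at 37 °C in complete medium. Signal normalized to DMSO (basal) and 100 uM tamoxifen (100% inhibition); concentration-response fitted with the standard Hill equation to give AC50.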

[4] = Cell Viability - HepG2 (AID 433; calls by dose curve;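 further: potency means the concentration at half of the fitted maximal effect; potency for ATP loss meaning cytotoxicity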); details: qHTS
In short: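 Cytotoxicity read as ATP loss (CellTiter-Glo luminescence) after 40 hr compound exposure of HepG2, 1500 cells/well, 37 °C. AC50 by Hill equation; 0% set by DMSO, 100% inhibition by 100 uM tamoxifen.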

[5] = Cell Viability - MRC5 (AID 434; calls by dose curve;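 further: potency means the concentration at half of the fitted maximal effect; potency reflects cytotoxicity seen as loss of intracellular ATP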); details: MRC5 lung fibroblast viability, qHTS
In short: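 Decrease in intracellular ATP, quantified by luciferase light output, reflects compound toxicity toward MRC5 cells exposed for 40 hr in complete culture medium. Concentration-response curves, scaled between DMSO and 100 uM tamoxifen, gave AC50 values.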

[6] = Cell Viability - SK-N-SH (AID 435; calls by dose curve; further: potency means the concentration at half of the fitted maximal effect); details: SK-N-SH neuroblastoma cell viability qHTS
In short: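 qHTS cytotoxicity: CellTiter-Glo ATP luminescence after 40 h compound exposure of human neuroblastoma SK-N-SH cells at 37 °C. AC50 derived by Hill-equation fitting, with DMSO as basal and 100 uM tamoxifen as full inhibition.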

[7] = NFAT Signaling Pathway (AID 444; active means well fitted curve in either direction with a large enough effect, not every such curve was filed as active;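 further: carbachol stimulus at about its EC50 of 1 µM final; on the % scale 0 is the no-effect control and ±100 the full control effect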); details: Jurkat NFAT-bla M1, carbachol, beta-lactamase ratio, 5 h; at 17.2 µM (top of the series) unless noted
In short: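 Jurkat cells carrying an NFAT-driven β-lactamase reporter and co-transfected muscarinic M1 receptor were treated with compound plus carbachol (1 uM final, an EC50 level) for 5 h at 37 °C. CCF4 loading followed for 1 h at RT; 460/530 nm ratio gave %activity.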

[8] = Stat Signaling Pathway (AID 446; active means well fitted curve in either direction with a large enough effect, not every such curve was filed as active;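 further: ME-180 cervical cancer cells given 40 pM IL-6 alongside compound; SIE-controlled beta-lactamase reporter measured as 460/530 nm FRET emission ratio; on the % scale 0 is the no-effect control and ±100 the full control effect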); details: ME-180 (cervical carcinoma) SIE beta-lactamase reporter, IL-6 stimulated, 5 h; at 17.2 µM (top of the series) unless noted
In short: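 Compound effects on IL-6-induced STAT reporter activity were measured in ME-180 cells. After overnight culture, cells were co-treated with 40 pM IL-6 for 5 hrs before beta-lactamase substrate loading at room temperature.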

[9] = target: Mitogen-activated protein kinase 10 (Mus musculus) (UniProt Q61831); assay: JNK3 AlphaScreen Assay (AID 530; active means well fitted curve in either direction with a large enough effect, not every such curve was filed as active;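 further: kinase came from lysate of stimulated human HepG2 cells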; further: potency means the concentration at half of the fitted maximal effect;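 on activity change, negative = inhibition: signal reports phosphorylation of biotinylated GST-cJun 1-79 at Ser73 with 10 µM ATP; on the % scale 0 is the no-effect control and ±100 the full control effect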)
In short: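 Phosphorylation of biotinylated GST-cJun(1-79) at Ser73 is measured by AlphaScreen proximity luminescence. Enzyme is JNK3 in HepG2 lysates activated with interleukin-1beta and tumor necrosis factor alpha; ATP is 10 uM final.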

[10] = Cell Viability - N2a (AID 540); details: N2a mouse neuroblastoma cell viability; activity change, negative = cytotoxicity: at 92.2 µM (top of the series); further: nearly all actives have a fitted effect of over 45% in size; further: potency means the concentration at half of the fitted maximal effect;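 on activity change, negative = cytotoxicity: plate controls were DMSO alone for no effect and tamoxifen control for full effect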
In short: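 Cytotoxicity was scored as loss of cellular ATP in N2a cells, a mouse neuroblastoma line. Compounds are applied in a qHTS concentration series for 40 hr at 37 °C.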

[11] = Cell Viability - NIH 3T3 (AID 541); details: NIH 3T3 cell viability, qHTS; activity change, negative = cytotoxicity: at 92.2 µM (top of the series); further: nearly all actives have a fitted effect of over 25% in size; further: potency means the concentration at half of the fitted maximal effect;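 on activity change, negative = cytotoxicity: plate controls were DMSO alone for no effect and tamoxifen positive control for full effect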
In short: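 Cells seeded at 1000/well, rested 5 hr at 37 °C, then dosed and incubated 40 hr at 37 °C. CellTiter-Glo added, 20 min room temperature, luminescence read. AC50 by Hill fit.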

[12] = Cell Viability - HUV-EC-C (AID 542); further: nearly all actives have a fitted effect of over 35% in size; further: potency means the concentration at half of the fitted maximal effect
In short: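 Cells were seeded at 1000 per well and incubated 5 hr at 37 °C before compound addition. After 40 hr at 37 °C, CellTiter-Glo reagent was added for 20 min and luminescence read. AC50 values came from Hill-equation modelling.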

[13] = Cell Viability - H-4-II-E (AID 543); further: nearly all actives have a fitted effect of over 35% in size; further: potency means the concentration at half of the fitted maximal effect
In short: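 Cells seeded at 1500 per well and rested 5 hr; compounds added; 40 hr incubation at 37 °C; CellTiter-Glo added, 20 min at room temperature; luminescence read. Hill-equation fits gave AC50.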

[14] = Cell Viability - SH-SY5Y (AID 544); details: SH-SY5Y neuroblastoma cell viability; further: nearly all actives have a fitted effect of over 55% in size; further: potency means the concentration at half of the fitted maximal effect;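 on viability change, negative = cytotoxic: 0% = DMSO alone and -100% = 100 µM tamoxifen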
In short: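 Cells were plated at 1500 per well and allowed 5 hr at 37 °C. Compounds were added across a concentration range and incubated 40 hr at 37 °C. CellTiter-Glo was added for 20 min at room temperature before luminescence reading.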

[15] = Cell Viability - Mesenchymal (AID 546);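 further: cells exposed to compound for 40 hours before reading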; further: potency means the concentration at half of the fitted maximal effect;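 on activity change, negative = cytotoxicity: 0% = DMSO only and -100% = 100 µM tamoxifen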
In short: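 In this qHTS cytotoxicity format, glomerulus-derived human mesenchymal kidney cells received compound for 40 hr, then luciferase-based ATP quantitation. Concentration-response data were fitted with the Hill equation.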

[16] = target: Cytochrome P450 1A2 (Homo sapiens) (UniProt P05177); assay: p450-cyp1a2 (AID 410; calls by dose curve; further: potency means the concentration at half of the fitted maximal effect;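 on activity change, negative = inhibition: -100% = full effect of reference inhibitor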)
In short: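 O-Demethylation of luciferin 6' methyl ether by human CYP1A2 is monitored as luciferase luminescence. Substrate sits at Km (100uM); enzyme is 20nM. Values are scaled to 57 uM furafylline as maximal inhibition.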

[17] = target: Glucocorticoid receptor (Homo sapiens) (UniProt P04150); assay: GR-GFP Redistribution (AID 450;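 active means compounds whose dose series gives a full or clear partial fitted curve of increased nuclear translocation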; further: potency means the concentration at half of the fitted maximal effect); details: U2OS GR-GFP nuclear translocation, laser cytometry, 2 h
[18] = target: Glucocorticoid receptor (Homo sapiens) (UniProt P04150); assay: GR-EFC Redistribution (AID 451; calls by dose curve; further: potency means the concentration at half of the fitted maximal effect); details: CHO-K1 GR-EFC translocation, beta-gal luminescence, 2 h
In short: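 CHO-K1 cells stably expressing nuclear-localized β-gal enzyme acceptor and GR fused C-terminally to the enzyme donor fragment; ligand-driven nuclear translocation restores β-gal by complementation. Compounds titrated up to 46 uM final, 2 h at 37 °C; luminescence read.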

[19] = Cell Viability - Renal Proximal Tubule (AID 545); further: nearly all actives have a fitted effect of over 40% in size; further: potency means the concentration at half of the fitted maximal effect;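 on activity change, negative = cytotoxicity: 0% = DMSO only and -100% = 100 µM tamoxifen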
In short: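 Viability taken as intracellular ATP (CellTiter-Glo luminescence) after 40 hr, 37 °C compound treatment of primary proximal tubule cells from rat kidney, 1000 cells/well; Hill-equation fits of qHTS concentration-response data gave AC50.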

[20] = Cell Viability - Jurkat (AID 426;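 active means dose-dependent loss of cell ATP signal giving a full or clear fitted curve, ranked by lower potency value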;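 further: potency means the concentration at half of the fitted maximal effect; cells exposed to compound for 40 hours at 37 °C before ATP read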); details: qHTS
In short: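 Cells of the human T-cell leukemia line Jurkat (E6-1) are seeded at 5000 per well, treated with compound across a concentration range for 40 hours at 37 °C, then lysed with CellTiter-Glo; luminescence reports ATP.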

[21] = viability change, negative = cytotoxic: at 92.2 µM (top of the series)

Sequence of Cytochrome P450 1A2 (Homo sapiens) (P05177 whole entry, looked up): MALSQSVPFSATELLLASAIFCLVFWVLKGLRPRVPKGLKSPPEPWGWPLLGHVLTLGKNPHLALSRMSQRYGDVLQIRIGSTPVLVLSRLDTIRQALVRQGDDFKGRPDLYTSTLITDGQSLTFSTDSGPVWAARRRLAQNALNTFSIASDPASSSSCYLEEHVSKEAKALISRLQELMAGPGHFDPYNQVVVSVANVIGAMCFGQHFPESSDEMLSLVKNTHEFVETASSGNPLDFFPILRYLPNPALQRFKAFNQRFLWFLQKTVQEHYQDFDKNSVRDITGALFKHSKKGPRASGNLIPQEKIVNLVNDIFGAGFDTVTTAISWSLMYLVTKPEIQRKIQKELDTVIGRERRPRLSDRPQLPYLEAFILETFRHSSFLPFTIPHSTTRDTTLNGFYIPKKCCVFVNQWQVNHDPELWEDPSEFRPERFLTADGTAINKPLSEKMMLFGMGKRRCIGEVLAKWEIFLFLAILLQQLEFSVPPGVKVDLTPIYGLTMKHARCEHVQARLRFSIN
Sequence of Glucocorticoid receptor (Homo sapiens) (P04150 whole entry, looked up, the tested form may be a part): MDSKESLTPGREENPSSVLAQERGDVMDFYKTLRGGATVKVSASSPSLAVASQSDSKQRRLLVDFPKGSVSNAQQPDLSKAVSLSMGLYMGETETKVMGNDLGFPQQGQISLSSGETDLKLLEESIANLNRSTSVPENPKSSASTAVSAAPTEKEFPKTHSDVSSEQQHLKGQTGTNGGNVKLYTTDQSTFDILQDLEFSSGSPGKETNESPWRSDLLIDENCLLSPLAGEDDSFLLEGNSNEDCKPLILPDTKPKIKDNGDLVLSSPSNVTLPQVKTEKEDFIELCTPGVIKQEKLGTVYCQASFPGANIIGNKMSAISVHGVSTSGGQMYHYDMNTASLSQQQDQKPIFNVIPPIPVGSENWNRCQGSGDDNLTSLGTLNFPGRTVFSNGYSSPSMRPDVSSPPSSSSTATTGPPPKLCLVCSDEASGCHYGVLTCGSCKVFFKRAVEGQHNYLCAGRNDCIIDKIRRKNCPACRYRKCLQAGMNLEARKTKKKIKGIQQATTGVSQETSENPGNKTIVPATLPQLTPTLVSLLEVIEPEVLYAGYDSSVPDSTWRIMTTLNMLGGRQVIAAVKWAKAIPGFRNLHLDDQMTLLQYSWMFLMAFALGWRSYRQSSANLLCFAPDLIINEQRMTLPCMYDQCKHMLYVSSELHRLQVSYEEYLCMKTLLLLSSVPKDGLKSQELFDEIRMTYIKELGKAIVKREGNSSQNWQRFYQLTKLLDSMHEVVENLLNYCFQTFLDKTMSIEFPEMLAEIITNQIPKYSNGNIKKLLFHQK

CC(=O)[C@H]1CC[C@H]2[C@@H]3CCC4=CC(=O)CC[C@]4(C)[C@H]3CC[C@]12C
inactive: activity change, negative = inhibition [1] 1.43% | Potency [2] > 92 µM | Potency [4] > 92 µM | Potency [5] > 92 µM | Potency [6] > 92 µM | activity change, negative = inhibition [7] -29.5% | activity, negative = inhibition [8] 2.68% | Potency [9] | Potency [12] | viability change, negative = cytotoxic ([14]; at 92.2 µM (top of the series)) -22.5% | Potency [15]
active: Potency [3] 48.5 µM | activity change, negative = cytotoxicity [10] -96.5% and -82.2% | activity change, negative = cytotoxicity [11] -129% | Potency [13] 39.8 µM | viability change, negative = cytotoxic [14, 21] -101%

OCc1ccc(-c2nn(Cc3ccccc3)c3ccccc23)o1
inactive: activity change, negative = inhibition [1] -16.4% [at 38 µM] | activity change, negative = inhibition [7] 4.66% [at 38 µM] | activity, negative = inhibition [8] -17.6% [at 38 µM] | Potency [17] > 46 µM | Potency [18] > 46 µM
active: Potency [16] 1.58 µM

COc1ccc2cc3[n+](cc2c1OC)CCc1cc2c(cc1-3)OCO2
active: Potency [16] 5.01 µM | Potency [10] 1.26 µM | Potency [11] 1 µM
inactive: activity change, negative = inhibition [1] 10.1% | Potency [2] > 92 µM | Potency [5] > 92 µM | Potency [6] > 92 µM | activity, negative = inhibition [8] -1.52% | Potency [17] > 20.6 µM | Potency [18] > 20.6 µM | Potency [9] | Potency [12] | Potency [13] | Potency [14, 21] | Potency [19] | Potency [15]

Cc1nnc(NS(=O)(=O)c2ccc(N)cc2)s1
inactive: activity change, negative = inhibition [1] 7.08% and 5.89% | Potency [16] | Potency [2] > 92 µM | Potency [20] > 92 µM | Potency [3] > 92 µM | Potency [4] > 92 µM | Potency [5] > 92 µM | Potency [6] > 92 µM | activity change, negative = inhibition [7] 16.1% and -9.52% | activity, negative = inhibition [8] 0.539% and 1.42% | Potency [9] | Potency [10] | activity change, negative = cytotoxicity [11] -22.7% | Potency [12] | Potency [13] | Potency [14, 21] | Potency [19] | Potency [15]

CCOC(=O)c1ccc(OC(=O)CCCCCN=C(N)N)cc1
active: Potency [16] 12.6 µM and 15.8 µM
inactive: activity change, negative = inhibition [1] 1.04% | activity, negative = inhibition [8] -23.2% | Potency [9]

CNNCc1ccc(C(=O)NC(C)C)cc1
inactive: activity change, negative = inhibition [1] -1.4% | activity change, negative = inhibition [7] -25.9% | Potency [17] > 20.6 µM | Potency [18] > 20.6 µM | Potency [9]
active: Potency [16] 1.58 µM

Cc1ccnc2c1NC(=O)c1cccnc1N2C1CC1
inactive: Potency [2] > 92 µM | Potency [20] > 92 µM | Potency [3] > 92 µM | Potency [4] > 92 µM | Potency [5] > 92 µM | Potency [6] > 92 µM | Potency [9] | Potency [10] | activity change, negative = cytotoxicity [11] -11% | Potency [12] | Potency [13] | Potency [14, 21] | Potency [19] | Potency [15]

O=C(O)c1cccnc1
inactive: Potency [16] | activity change, negative = inhibition [7] -4.12% | activity, negative = inhibition [8] 3.94% | Potency [9]

O=S(=O)(c1cccc2cnccc12)N1CCCNCC1
inactive: activity change, negative = inhibition [7] -20.4%

CN(C)c1ccc(C(=C2C=CC(=[N+](C)C)C=C2)c2ccc(N(C)C)cc2)cc1
active: Potency [2] 5.35 µM | Potency [20] 2.75 µM | Potency [3] 5.18 µM | Potency [4] 8.58 µM | Potency [5] 4.08 µM | Potency [6] 1.8 µM | Potency [9] 2 µM | Potency [10] 0.794 µM | Potency [11] 1 µM | Potency [12] 3.98 µM | Potency [13] 2 µM | Potency [14, 21] 1.58 µM | Potency [19] 12.6 µM | Potency [15] 2.51 µM

CCn1cc(C(=O)O)c(=O)c2cc(F)c(N3CCNCC3)cc21
inactive: activity change, negative = inhibition [1] -6.52% and 0.998% | activity change, negative = inhibition [7] 1.51% and 17.3% | activity, negative = inhibition [8] 1.48% and 7% | Potency [17] > 20.6 µM | Potency [18] > 20.6 µM | Potency [9]

Cn1c(=O)c2c(ncn2CC(O)CO)n(C)c1=O (stereo not drawn)
inactive: activity change, negative = inhibition [1] 2.4% | activity change, negative = inhibition [7] 10.5% | activity, negative = inhibition [8] 1.2% | Potency [17] > 20.6 µM

CC(=O)Oc1ccccc1C(=O)Nc1ncc([N+](=O)[O-])s1
active: Potency [20] 30.6 µM | Potency [3] 32.6 µM | Potency [6] 20.7 µM | Potency [10] 25.1 µM | Potency [11] 31.6 µM | Potency [12] 31.6 µM | Potency [13] 31.6 µM | Potency [14, 21] 25.1 µM | Potency [19] 25.1 µM
